An excerpt weighted towards active compounds, which were near 3.5% of everything screened.
Smad3 FoxH1 inh – Smad3 (human) transcription factor binding inhibition | P84022 | TR-FRET Smad3/Dy647-FoxH1 peptide binding, europium anti-His | inhibition, % at 25 µM | 0.29% of 88,000 active | AID 630;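 active = compounds that reduce the energy-transfer binding signal between the protein and its labelled peptide by more than half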;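 note: 0% = Smad3 plus labelled peptide maximal FRET and 100% = peptide-only background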
MT1-MMP txn act – activates MT1-MMP transcription; HT1080 MT1-MMP promoter luciferase reporter, luminescence, overnight; active compounds read high; activation factor at 10 µM; 0.16% of 86,000 active; AID 750;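 active = activation factor of at least 2 for MT1-MMP transcription at 10 µM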
MMP13 inh – MMP13 (human) collagenase inhibition; P45452; MMP-13 fTHP FRET cleavage, Mca fluorescence; inhibition, % at 4 µM; 0.07% of 65,000 active; AID 570;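 active = inhibition above the mean of compound-free control plate wells plus 3 SD, cut at about 14% in these data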;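 note: 0% = DMSO wells and 100% = wells with reference MMP-13 inhibitor after basal subtraction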
ERa coact inh – blocks coactivator binding to human estrogen receptor alpha; TR-FRET ER-alpha LBD / SRC-1 peptide, estradiol-bound; inhibition, % at 25.6 µM; 1.7% of 86,000 active; AID 629; in the data active = inhibition above about 50%;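 note: 0% = receptor plus peptide control and 100% = peptide only without receptor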
ERa coact pot – ER-alpha (human) coactivator binding potentiation. P03372. TR-FRET ERalpha-LBD/SRC-Cy5 coactivator binding, 2 h; 100 = basal binding, no effect. coactivator binding (% of control), % at 25.6 µM. 1.3% of 86,000 active. AID 639; in the data active = activity above about 200%;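 note: binding measured in presence of low estradiol as agonist stimulus; 0% = peptide alone without receptor and 100% = receptor with peptide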
ERb coact inh – blocks coactivator binding to human estrogen receptor beta; Q92731; TR-FRET ER-beta LBD / SRC1-Cy5 peptide binding; receptor agonist-loaded with 1 µM estradiol; inhibition, % at 25.6 µM; 1.3% of 86,000 active; AID 633;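 active = compounds whose percent inhibition of the receptor-coactivator binding signal exceeds about 50% in the single-dose screen, limit read from the data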;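 note: 0% = receptor plus peptide wells without compound and 100% = peptide-only wells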
Target sequence (Q92731 whole entry, looked up, the tested form may be a part): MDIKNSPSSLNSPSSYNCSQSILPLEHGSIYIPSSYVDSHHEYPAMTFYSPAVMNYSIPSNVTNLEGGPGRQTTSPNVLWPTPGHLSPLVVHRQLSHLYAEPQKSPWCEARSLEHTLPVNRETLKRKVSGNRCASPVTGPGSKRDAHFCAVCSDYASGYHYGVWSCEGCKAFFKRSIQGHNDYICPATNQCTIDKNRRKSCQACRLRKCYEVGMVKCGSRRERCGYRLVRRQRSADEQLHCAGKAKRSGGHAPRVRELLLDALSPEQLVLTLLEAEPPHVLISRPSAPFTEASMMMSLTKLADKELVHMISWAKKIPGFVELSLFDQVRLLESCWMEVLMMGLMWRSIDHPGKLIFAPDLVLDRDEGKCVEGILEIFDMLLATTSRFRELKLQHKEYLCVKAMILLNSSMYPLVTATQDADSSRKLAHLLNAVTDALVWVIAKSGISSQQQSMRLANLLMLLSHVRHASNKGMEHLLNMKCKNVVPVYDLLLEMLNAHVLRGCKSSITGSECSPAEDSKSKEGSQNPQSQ
* marks the source's active call; other numbers are inactive results; ! = not active in a repeat; [ ] = another dose, or the depositor's remark.

O=C(Oc1cccnc1)c1ccc(Cl)c(Cl)c1 was read as Smad3 FoxH1 inh 2, MT1-MMP txn act 1, MMP13 inh -2, ERa coact inh 0, ERa coact pot 97 and ERb coact inh -9.
O=C(NCc1ccco1)C(c1ccccc1F)N(CC1CCCO1)C(=O)Cn1nnc2ccccc21 (centres undefined) was read as Smad3 FoxH1 inh 5, MT1-MMP txn act 1.1, MMP13 inh 2, ERa coact inh 0, ERa coact pot 122 and ERb coact inh 0.
For CCCn1c2ccccc2c2nc3ccccc3nc21 the results were Smad3 FoxH1 inh -9, MT1-MMP txn act 1, MMP13 inh -4, ERa coact inh -16, ERa coact pot 102 and ERb coact inh -10.
For CCCCC(=O)Nc1ccc(NC(=O)C2CC2)cn1 the results were Smad3 FoxH1 inh 5, MT1-MMP txn act 1.2, MMP13 inh 0, ERa coact inh -33, ERa coact pot 103 and ERb coact inh -44.
`CCNc1ccc(Br)cc(C(=O)/C=C/c2c(Cl)cccc2Cl)c1=O` gave Smad3 FoxH1 inh 8, MT1-MMP txn act 1, ERa coact inh 75*[fluorescence artefact?], ERa coact pot 95 and ERb coact inh 72*[fluorescence artefact?].
`Nn1cnnc1SCC(=O)Nc1ccc2c(c1)OCCO2` gave Smad3 FoxH1 inh 3, MT1-MMP txn act 1.3, MMP13 inh 2, ERa coact inh 6, ERa coact pot 56 and ERb coact inh 3.
For Cc1ccn2c(NC(=O)c3ccco3)c(-c3ccccc3)nc2c1 the results were Smad3 FoxH1 inh -1, MT1-MMP txn act 1.3, ERa coact inh -17, ERa coact pot 109 and ERb coact inh -17.
`COCCCn1c(=N)c(C(N)=S)cc2c(=O)n3cccc(C)c3nc21` gave Smad3 FoxH1 inh -11, MT1-MMP txn act 1.1, MMP13 inh -211, ERa coact inh 69*[fluorescence artefact?], ERa coact pot 37 and ERb coact inh 35.
Screening c1ccc(-c2nc(C3CCCCC3)no2)cc1 returned Smad3 FoxH1 inh -16, MT1-MMP txn act 1.4, MMP13 inh -2, ERa coact inh -9, ERa coact pot 99 and ERb coact inh 68*.
For CCOc1ccccc1-n1c(SCC(=O)NC(C)(C)C)nnc1-c1ccoc1C the results were Smad3 FoxH1 inh 0, MT1-MMP txn act 1.2, MMP13 inh 2, ERa coact inh 2, ERa coact pot 113 and ERb coact inh -1.
`Cc1c(/C=C/C(=O)c2ccc(Cl)s2)cnn1C` gave Smad3 FoxH1 inh 13, MT1-MMP txn act 2.4*, ERa coact inh -2, ERa coact pot 96 and ERb coact inh -6.
`O=C(CSc1nc2ccccc2o1)Nc1ccccc1` gave Smad3 FoxH1 inh 0, MT1-MMP txn act 1.3, MMP13 inh 3, ERa coact inh -5, ERa coact pot 103 and ERb coact inh 12.
COc1ccc(C2CC(=O)Nc3ccccc3S2(=O)=O)cc1OC (centres undefined) was read as Smad3 FoxH1 inh 2, MT1-MMP txn act 1, MMP13 inh 1, ERa coact inh 32, ERa coact pot 55 and ERb coact inh 50*.
Clc1ccc(Br)cc1-c1nc(-c2ccncc2)no1 was read as Smad3 FoxH1 inh 9, MT1-MMP txn act 1.5, MMP13 inh 0, ERa coact inh 34, ERa coact pot 246*[fluorescence artefact?] and ERb coact inh 27.
COc1ccccc1NC1C=CS(=O)(=O)C1 (centres undefined) was read as Smad3 FoxH1 inh 0, MT1-MMP txn act 1.1, MMP13 inh 0, ERa coact inh -4, ERa coact pot 115 and ERb coact inh -12.
Screening CCOC(=O)N1CCN(S(=O)(=O)c2ccc(C(=O)Nc3nc4ccccc4s3)cc2)CC1 returned Smad3 FoxH1 inh -13, MT1-MMP txn act 1.2, MMP13 inh -1, ERa coact inh 42, ERa coact pot 280*[fluorescence artefact?] and ERb coact inh 30.
For COc1cccc(C(=O)N2CCN(C(=O)c3cccc(F)c3)CC2)c1 the results were Smad3 FoxH1 inh -4, MT1-MMP txn act 1, MMP13 inh 0, ERa coact inh -15, ERa coact pot 131 and ERb coact inh -4.
For CCC1=NN=C(c2ccc(F)cc2)C(c2c[nH]c3ccccc23)N1O (centres undefined) the results were Smad3 FoxH1 inh 1, MT1-MMP txn act 1.4, ERa coact inh 2, ERa coact pot 686*[fluorescence artefact?] and ERb coact inh -9.
For CCOC(=O)N1CCN(S(=O)(=O)c2ccc(F)cc2)CC1 the results were Smad3 FoxH1 inh 0, MT1-MMP txn act 1.1, MMP13 inh -1, ERa coact inh -8, ERa coact pot 107 and ERb coact inh -7.
Nn1c(Nc2ccccc2)nc2ccccc2c1=O was read as Smad3 FoxH1 inh -4, MT1-MMP txn act 0.9, MMP13 inh -2, ERa coact inh -2, ERa coact pot 124 and ERb coact inh 2.
Screening COc1ccc(-c2cc(C(=O)N3CCN(c4ccccn4)CC3)c3ccccc3n2)cc1 returned Smad3 FoxH1 inh 0, MT1-MMP txn act 1.8, MMP13 inh -18, ERa coact inh 8, ERa coact pot 107 and ERb coact inh 3.
`Cc1ccc(S(=O)(=O)Cn2nnnc2C(c2ccccc2)N2CCN(c3ncccn3)CC2)cc1` (centres undefined) gave Smad3 FoxH1 inh 2, MT1-MMP txn act 1.2, MMP13 inh 0, ERa coact inh -6, ERa coact pot 108 and ERb coact inh -10.
For O=C(Cc1cccs1)Nc1nnc(COc2ccccc2)s1 the results were Smad3 FoxH1 inh 9, MT1-MMP txn act 0.9, ERa coact inh 56*, ERa coact pot 76 and ERb coact inh 37.
`Cc1ccc(C)c(/C(O)=C2/C(=O)C(=O)N(CCN3CCOCC3)C2c2ccco2)c1` (centres undefined) gave Smad3 FoxH1 inh 15, MT1-MMP txn act 1, MMP13 inh 0, ERa coact inh 46, ERa coact pot 81 and ERb coact inh 51*.
`C=CCn1cnc2c(c1=O)c1nc3ccccc3nc1n2/N=C/c1cc(OC)c(OC)c(OC)c1` gave Smad3 FoxH1 inh 5, MT1-MMP txn act 1, MMP13 inh -3, ERa coact inh 16, ERa coact pot 91 and ERb coact inh 10.
Screening O=C(Cn1c(=O)oc2cc(S(=O)(=O)N3CCCC3)ccc21)NC1CCCc2ccccc21 (centres undefined) returned Smad3 FoxH1 inh 4, MT1-MMP txn act 0.8, MMP13 inh 4, ERa coact inh 89*[fluorescence artefact?], ERa coact pot 36 and ERb coact inh 67*[fluorescence artefact?].
Screening CSc1nnc(Cc2sc(-c3ccccc3)nc2-c2ccccc2)o1 returned Smad3 FoxH1 inh 9, MT1-MMP txn act 1.1, ERa coact inh 6, ERa coact pot 98 and ERb coact inh -5.
Cc1nc(SCC(=O)c2ccccc2)c(C#N)c(-c2ccco2)c1C(=O)NCc1ccco1 was read as Smad3 FoxH1 inh 3, MT1-MMP txn act 1, MMP13 inh 0, ERa coact inh 18, ERa coact pot 236* and ERb coact inh 19.
Screening CSc1nnc(-c2ccc(NC(=O)CCc3ccccc3)cc2)n1C returned Smad3 FoxH1 inh 7, MT1-MMP txn act 1, MMP13 inh 4, ERa coact inh 1, ERa coact pot 105 and ERb coact inh -8.
`CCOC(=O)c1sc(NC(=O)CSc2nc3c(cc2C#N)CCCCCC3)c(C#N)c1C` gave Smad3 FoxH1 inh -5, MT1-MMP txn act 1.1, MMP13 inh 0, ERa coact inh 25, ERa coact pot 366*[fluorescence artefact?] and ERb coact inh 37.
Screening CCOC(=O)COc1ccc2c(c1)C(=O)CC(C)(c1cccnc1)O2 (centres undefined) returned MT1-MMP txn act 1 and MMP13 inh -96.

Source: PubChem
